Over roughly 39,000 sequences, “fluorescence intensity (a.u.)” has its median near 4,300; the highest 2% begin near 39,000. Many of the other results were omitted from the sample, so the highest values are more common in it than they were.

The target of the assay is T1, OsSMF1 (Oryza sativa, UniProt Q6ZLB0 1-436).
T1 sequence: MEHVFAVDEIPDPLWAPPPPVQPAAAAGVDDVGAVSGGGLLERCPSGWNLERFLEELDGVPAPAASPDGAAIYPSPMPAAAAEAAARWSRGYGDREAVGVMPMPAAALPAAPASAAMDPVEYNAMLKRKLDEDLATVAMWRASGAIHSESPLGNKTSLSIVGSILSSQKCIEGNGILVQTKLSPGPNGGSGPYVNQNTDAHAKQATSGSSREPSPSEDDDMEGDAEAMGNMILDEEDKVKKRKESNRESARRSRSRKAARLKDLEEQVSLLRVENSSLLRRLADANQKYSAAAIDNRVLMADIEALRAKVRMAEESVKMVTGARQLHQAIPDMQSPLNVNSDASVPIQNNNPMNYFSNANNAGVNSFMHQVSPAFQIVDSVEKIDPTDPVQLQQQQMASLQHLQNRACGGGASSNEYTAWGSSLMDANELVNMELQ
Kind of assay: protein-binding microarray (RPBM); PBS, 2% BSA, 51.3 ng/ul salmon testes DNA, 50 uM zinc acetate, 200 nM TF, 25 C, 1 h; high values mean tight binding. The settings on record: protein: recombinant; tags: N-terminal polyhistidine and DsRed monomer fusion (pET32a); chain copies: 2; label: CyDye5-dUTP incorporated in the synthesized complementary strand; 3' TTTTT single-stranded linker to array surface; dsDNA, one strand shown. A digest of the protocol: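 The binding signal is fluorescence intensity per feature, in arbitrary units, read on an Axon 4000B scanner. Polyhistidine- and DsRed-tagged transcription factors (N-terminal fusions) from E. coli BL21-CodonPlus were purified on Ni–NTA and applied at 200 nM for 1 h at 25 °C to a double-stranded, BSA-blocked custom Agilent array in buffer with 50 µM zinc acetate.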
As for “CGGCTCCGCCGCACTTGCTCGGCCGTCCACGCCGGCACGGCGGAGTCACCTAGTGCAG”, the binding signal was 3640 fluorescence intensity (a.u.).
Consider “GTAGAAAGCAGGGATAAAGTATTGGTGGAGATGTCACGCCCGGAGTCACCTAGTGCAG”, for which the binding signal is 3560 fluorescence intensity (a.u.).
Turning to “TTGTACAGCAGCGTGCTTCCATATGAGGAAATCCACTTCTCGGAGTCACCTAGTGCAG”, the binding signal is 44200 fluorescence intensity (a.u.).
Regarding “AGTAACCGACTCCTTTCCAACGTGTTCCCCACGAAGCCGGCGGAGTCACCTAGTGCAG”, the binding signal is 4560 fluorescence intensity (a.u.).
“TCCTCCCAAAGATAATTCAGCTGATGATATTTCCATATCTCGGAGTCACCTAGTGCAG”: the binding signal was 3210 fluorescence intensity (a.u.).
Turning to “CACAGTGCACGCACGCAGCTACAAAGATGTCGTACGACCACGGAGTCACCTAGTGCAG”, the binding signal was 3260 fluorescence intensity (a.u.).
For “CCTCGTCCGCCTTGGTCTTCTTCCAGCCGAGGAGCAACCGCGGAGTCACCTAGTGCAG” the value was 48200 fluorescence intensity (a.u.).
For “AGCGGCAGTAGCAAGGGAGCTAGGCCCCGAAGGAAAACCGCGGAGTCACCTAGTGCAG” the value was 46000 fluorescence intensity (a.u.).
Consider “GACGTTAGTGATCAGCTGGGTTAATTAATTACGTGGCTAACGGAGTCACCTAGTGCAG”, for which the binding signal is 7210 fluorescence intensity (a.u.).
For “TATGGAGTTTACTATTCTCCTGATTATTACAAAATTTATACGGAGTCACCTAGTGCAG” the value was 30000 fluorescence intensity (a.u.); for “GATATAATTGCCACGTAAGCGCCACGTCAATGCCACGTGCCGGAGTCACCTAGTGCAG”, 52100 fluorescence intensity (a.u.); for “GCCACGCCCAACCCGTGTCACTGTCACGTGGGCCCCACCCCGGAGTCACCTAGTGCAG”, 7720 fluorescence intensity (a.u.).
“CGACCGACCCTCGCCCGCCCACCGCCGTCACTCTCGTCTGCGGAGTCACCTAGTGCAG”: the binding signal is 3920 fluorescence intensity (a.u.).
For “GCTCTTGAGAATGTTGCTGAGTTGTCAGCTCTCTCCACCCCGGAGTCACCTAGTGCAG” the value was 15700 fluorescence intensity (a.u.).
For the sequence “GGAGTAGATATTATCACTAGCTAGTCACACGGACACAGTGCGGAGTCACCTAGTGCAG”, the binding signal is 4900 fluorescence intensity (a.u.).
Regarding “AAAGGACGGACAGTTTCCTGCGCAAATTCCACGTTCCACCCGGAGTCACCTAGTGCAG”, the binding signal is 3460 fluorescence intensity (a.u.).
For “TGCACCTAGGTGTACATGTCATTGTGTGTTTGTGGTTGGTCGGAGTCACCTAGTGCAG” the value was 4630 fluorescence intensity (a.u.); for “CATGCGATACTACCCCAACGGCCTCGACGACGGCTGCGCCCGGAGTCACCTAGTGCAG”, 26900 fluorescence intensity (a.u.).
For “CATGTCAGACAGTCCACGTCATCACCTTTCTCTCCCCTCTCGGAGTCACCTAGTGCAG” the value was 38200 fluorescence intensity (a.u.); for “TTAAATGCACCCCTACTCAACCCCTCAATCGACGTGTTGGCGGAGTCACCTAGTGCAG”, 4180 fluorescence intensity (a.u.); for “AGTATTTTAAATCATATACAAGTACGTCACATCATCACTCCGGAGTCACCTAGTGCAG”, 3720 fluorescence intensity (a.u.).
For “TGACACCGTCGCCACCTCGCCACCCATCCATTTCCATTGCCGGAGTCACCTAGTGCAG” the value was 3650 fluorescence intensity (a.u.); for “TGCACGCTGCGGCGTACGTCGCGTGCGCACACGGGAATTTCGGAGTCACCTAGTGCAG”, 3190 fluorescence intensity (a.u.).
Turning to “TCTACTCCTAAATCCACATCATCTTTAGCAAAAGCAACAACGGAGTCACCTAGTGCAG”, the binding signal was 4670 fluorescence intensity (a.u.).
Turning to “TTGTCGCAGGTTGCTGACTGTTCCTCGAGGGAGTTCTCGGCGGAGTCACCTAGTGCAG”, the binding signal is 6980 fluorescence intensity (a.u.).
For “GCCTCTCCTTGCTTGCGTGCTCACTGTCGCTGACTGCTCTCGGAGTCACCTAGTGCAG”, the binding signal is 4650 fluorescence intensity (a.u.).
For “GCCGTGGGAATGGCTGAGGATTAGTGCGCCACGTCAGCAACGGAGTCACCTAGTGCAG” the value was 37300 fluorescence intensity (a.u.); for “TCGTGGGAATGGCTGAGGATTAGGGCGCCACGTCATCGTTCGGAGTCACCTAGTGCAG”, 45600 fluorescence intensity (a.u.).
For “TGTGGTGGCTGAGTCATCGTGGGATCCACGTGGGCCCCACCGGAGTCACCTAGTGCAG” the value was 24700 fluorescence intensity (a.u.); for “TTTCTCCACGTCAGCGAAACCACCTATATATATACTGCCACGGAGTCACCTAGTGCAG”, 14300 fluorescence intensity (a.u.).
For “CTCCGTTGTGCTCTGTCTCTCTACCGCCACCATCCACTGCCGGAGTCACCTAGTGCAG” the value was 39200 fluorescence intensity (a.u.); for “AGACACAGCACACCCACTCACTCTGCTCACTCTCCCATACCGGAGTCACCTAGTGCAG”, 39100 fluorescence intensity (a.u.); for “CCCTGCTCTGCCACGCCCGCCACCGTCTGCCGGCCTCTACCGGAGTCACCTAGTGCAG”, 4730 fluorescence intensity (a.u.).
Consider “GCCGCCGCTGTCGCCATCCACGCTCCGAGCGCCACTGCCACGGAGTCACCTAGTGCAG”, for which the binding signal was 3490 fluorescence intensity (a.u.).
For “CTCCACACAGACACACATCCCACCCCACCCACATACACACCGGAGTCACCTAGTGCAG” the value was 3610 fluorescence intensity (a.u.); for “AACTCTCCAGTCTCCACCCACCTCACTCCACAGTCCACACCGGAGTCACCTAGTGCAG”, 3150 fluorescence intensity (a.u.).
For “CTATGCCTTGTCAACATTCAACCCCTCCAATAGACTTTGTCGGAGTCACCTAGTGCAG” the value was 3210 fluorescence intensity (a.u.).
Turning to “CTCTTGACCAGCCGAGCGCACCGTCATCAGGCTACATCTCCGGAGTCACCTAGTGCAG”, the binding signal is 5290 fluorescence intensity (a.u.).
For “TCCAGTTTCGCGTAGCTGCGTGACAGTTCAATTGAACTCTCGGAGTCACCTAGTGCAG” the value was 3200 fluorescence intensity (a.u.); for “CTCTTTTCCCCATCTCACATACTGTGCCTTGCCTCCATAACGGAGTCACCTAGTGCAG”, 65200 fluorescence intensity (a.u.).
As for “TCCTCCCATCTCTCTCTCTTTTGCCCACACTCTTTTCACACGGAGTCACCTAGTGCAG”, the binding signal is 5660 fluorescence intensity (a.u.).
For “CCCTCTCCACATTCTCTTCCACCTGTGTTCCCCTTTTCTTCGGAGTCACCTAGTGCAG” the value was 3320 fluorescence intensity (a.u.).

The values above are taken from PMC7819943, “Rice protein-binding microarrays: a tool to detect cis-acting elements near promoter regions in rice”.
